# Data reported in PubChem BioAssay (NCI).
# The panel holds about 83,000 compounds, 20% with a hit somewhere; the sample as a whole holds those more often.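 In brief: 96-well plates, 48 h treatment, single concentration, percent growth endpoint.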 Unmarked numbers belong to inactive results. Activity calls are given as the source filed them.
# Test system: NCI-H226 lung
# Experiment: NCI-60 one-dose screen, 48 h (100 = growth as untreated, 0 = no growth, -100 = all killed)
# Details: 10 µM unless noted
# Procedure: Growth inhibition of the NCI-H226 human Non-Small Cell Lung tumor cell line is measured as a screen for anti-cancer activity. Cells are grown in 96 well plates and exposed to the test compound for 48 hours. Compounds are tested at a single concentration, which is 10^-5 M for most compounds. The reported endpoint is percent growth (GI% or GIPRCNT), where numbers from 0 - 100% represent growth inhibition, and numbers from -100% - 0 represent cell death. For example, a value of 40 represents 60% growth inhibition. A value of 0 means no net growth occurred over the course of the experiment. A value of -40 indicates 40% of cells at the beginning of the experiment died by the end of the experiment. A value of -100 means all cells are dead at the end of the experiment.
# NCI-60 Human Tumor Cell Lines Screen was performed using the standard one-dose NCI protocol, which is described in more detail at https://dtp.cancer.gov/discovery_development/nci-60/default.htm.
# Compounds with GIPRCNT values below 10 were considered active. Activity score was based on GIPRCNT using the following formula: […]
# Score is 0 for GIPRCNT values of 100 or above, 50 for GIPRCNT values of 0, and 100 for GIPRCNT values of -100.
row,Structure (SMILES),growth
1,Clc1ccc2c(NCCCN3CCOCC3)c3oc4ccccc4c3nc2c1,45.3%
2,COc1cc(/C=C/C(=O)c2ccc(F)cc2)ccc1Oc1nc(NCCO)nc(N2CCOCC2)n1,87.8%
3,Cc1cc2nc3c4cc(Cl)ccc4n(CC(=O)NCCN(C)C)c3nc2cc1C,25.7%
4,Nc1c(C(=O)Nc2ccc(Cl)cc2)sc2nc(-c3cnccn3)cc(-c3cccs3)c12,13.2%
5,CN1CCN(Cc2ccc(NC(=O)c3cncc(C#Cc4cnc5[nH]ncc5c4)c3)cc2C(F)(F)F)CC1,20.4%
6,COc1ccc(N/N=C/c2c(-c3ccc(S(C)(=O)=O)cc3)nc3ccccn23)cc1,71%
7,CC1=C(C)C(=O)C(Nc2cccc(C(F)(F)F)c2)=C(Cl)C1=O,90.9%
8,COc1ccc(-c2nc3ccc(-c4nnc(SCC(=O)Nc5ccc(C(C)=O)cc5)o4)cc3[nH]2)cc1,100%
9,O=c1/c(=C\c2ccc(-c3ccccc3)o2)sc2nc(-c3ccccc3)nn12,109%
10,NC(=O)c1c(NC(=O)c2ccc(C3CCCCC3)cc2)sc2c1CCC(=O)C2,19.6%
11,CC(C)(C)Nc1nc2c(OCCc3ccccc3)cccn2c1-c1ccc(O)cc1,63%
12,O=C1C2=C(C(=O)c3c(O)cccc31)C(c1ccco1)c1sc(=O)[nH]c1S2 (stereo not given),-20.7% (active)
13,NS(=O)(=O)c1cccc(Nc2nc(SCC(=O)c3ccc([N+](=O)[O-])cc3)nc3ccccc23)c1,-20.9% (active)
14,Nc1cc(-c2c[nH]c3ccc(Cl)cc23)nc2cc(-c3c[nH]c4ccc(Cl)cc34)nn12,71.3%
15,CN(C)CCCNc1c2ccc(Cl)cc2nc2c1oc1ccc(Cl)cc12,25.7%
16,O=C(CSc1nnc(-c2ccc3nc(-c4ccc(Cl)cc4)[nH]c3c2)o1)Nc1ccc(C(=O)/C=C/c2ccc(Cl)cc2)cc1,86%
17,C#Cc1nc(C2=C(C)C(OC(C)=O)/C(=N/OC(C)=O)C2)cs1 (stereo not given),96.1%
18,CCN1C(=S)N(c2ccccc2)C2NC(=O)N(/N=C/C=C/c3ccccc3OC)C21 (stereo not given),98.9%
19,COc1cc(/C=C/C(=O)c2ccc(C)cc2)ccc1Oc1nc(NCCO)nc(N2CCOCC2)n1,52%
20,c1ccc2c(NCCCn3ccnc3)c3oc4ccccc4c3nc2c1,-1.35% (active)

row,Structure (SMILES),growth
1,CCCSc1nc(Nc2ccc(/C(C)=N\NC(N)=S)cc2)c(C#N)c(-c2ccc(OC)cc2)n1,27%
2,O=C(CN1CCOCC1)NNc1ncnc2ccccc12,107%
3,CN(C)CCCOc1c2ccccc2nc2c1oc1ccc(Cl)cc12,-6.99% (active)
4,COc1cc(OC)c(C2SCC(=O)N2Nc2ncnc3ccccc23)cc1OC (stereo not given),107%
5,O=C1c2c(c3c4cc(Br)ccc4[nH]c3c3ccc4ccccc4c23)C(=O)N1CCO,88.9%
6,CCOC(=O)c1c(Nc2ccccc2)nn2c(N)c(C#N)c(-c3ccc(F)cc3)nc12,90.6%
7,COc1ccc(CNS(=O)(=O)/N=C2\NC(=O)NC2=C(Cl)Cl)cc1,46.1%
8,Cc1nc(-c2cc3ccccc3oc2=O)ccc1C(=O)/C=C/c1ccccn1,88.7%
9,COc1ccc(-c2nc3ccc(-c4nnc(SCC(=O)Nc5ccc(C(=O)/C=C/c6ccccc6)cc5)o4)cc3[nH]2)cc1OC,98.2%
10,COc1cccc(OC)c1-c1nnn(C)c1C(=S)N1CCN(c2ccc([N+](=O)[O-])cc2Cl)CC1,88.6%
11,Cn1c(SCC(=O)Nc2ccc(-c3nc4ccc([N+](=O)[O-])cc4[nH]3)cc2)nc2ccccc2c1=O,37.9%
12,O=C(c1ccc(O)cc1)C1[C@H](c2ccc(Cl)cc2)[C@@H](c2ccccc2)NC12C(=O)Nc1ccc(Cl)cc12 (stereo not given in full),42.3%
13,CCCC(=O)NC(c1ccc2c(c1)OC(F)(F)O2)c1cc(C)c2cccnc2c1O (stereo not given),10.8%
14,Cc1sc2nc(NCc3ccccc3Cl)[nH]c(=O)c2c1C,88.5%
15,[Cl][Ru].c1ccc(-c2cc(-c3ccccn3)nc(-c3ccccn3)c2)cc1.c1ccc(-c2ccnc3c2ccc2c(-c4ccccc4)ccnc23)cc1,-18% (active)
16,Cc1ccccc1NC(=O)/C=C/c1ccc(OCCOc2ccc3c(C)cc(=O)oc3c2)cc1,92.9%
17,CN(C)CCCOc1c2ccc(Cl)cc2nc2c1oc1ccccc12,-0.673% (active)
18,COc1ccc(NC2=C(Cl)C(=O)C(C)=C(C)C2=O)cc1OC,92.6%
19,N#Cc1c(-c2ccc(Cl)cc2)nc(SCc2ccc([N+](=O)[O-])cc2)nc1N1CCNCC1,85.2%
20,NS(=O)(=O)c1ccc(Nc2nc(Nc3ccccc3)nc(-n3nc(-c4ccccc4)cc3-c3ccccc3)n2)cc1,40.7%
